High-throughput results (PubChem BioAssay)
An excerpt weighted towards active compounds, which were near 19% of everything screened.
CHX counter = counter-screen hit for Shiga toxin inhibitors, cycloheximide; hit rate 12% among 300,000; max response, %; cell reporter, cycloheximide protein synthesis inhibition counterscreen; AID 2314; in the data active means max response mostly above about 13%, no sharp cut-off; inactive means mostly below about 14%; further: read at 38.3 µM for the half of the compounds with a filed dose; 0% is about no effect
AMA1-RON2 inh = disrupts binding of P. falciparum AMA1 to RON2; AlphaScreen AMA1-biotinylated RON2 peptide binding; Potency, µM (highest dose often 58.2 µM), without a hit: at the highest dose activity change, negative = inhibition, most hits filed as inhibitors; hit rate 0.2% among 360,000;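 further: potency means the concentration at half of the fitted maximal effect; 0% = vehicle wells and -100% = peptide control; nearly all actives have a fitted effect of over 45% in size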
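AMA1 (3D7) with his tag at 25 nM final met compounds first, then biotinylated RON2 peptide at 25 nM; detection used donor plus acceptor beads, 10 µg/mL apiece, read by AlphaScreen after 30 min at room temperature.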
Pf growth 96h = inhibits malaria parasite growth, 96 h; P. falciparum luciferase reporter growth, 96 h; Potency, µM (highest dose often 28.7 µM), without a hit: at the highest dose activity change, negative = inhibition, most hits filed as inhibitors; hit rate 6.9% among 320,000; AID 504834; further: potency means the concentration at half of the fitted maximal effect; on the % scale 0 is the no-effect control and ±100 the full control effect
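Luminescence readout: decreased luciferase signal marks inhibited growth of reporter-expressing P. falciparum in infected red cells (2% hematocrit, 0.05% parasitemia final), exposed to compound two generations (96 h, 37 C, 5% CO2).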
SARS PLpro yeast = blocks SARS-CoV papain-like protease in a yeast assay; S. cerevisiae expressing SARS-CoV PLpro, growth rescue; Potency, µM (doses to about 32.9 µM), without a hit: at the top dose activity, positive = growth rescue, usual class: activators; hit rate 0.19% among 330,000; calls by dose curve; further: potency means the concentration at half of the fitted maximal effect; 0% is about no effect; nearly all actives have a fitted effect of over 55% in size
Pf growth 48h = P. falciparum growth inhibition at 48 hours (one generation); P. falciparum luciferase growth in erythrocytes, 48 h; hit rate 5.9% among 310,000; Potency, µM (doses to about 28.7 µM), inactives show top-dose activity change, negative = inhibition, actives largely listed as inhibitors; further: potency means the concentration at half of the fitted maximal effect; on the % scale 0 is the no-effect control and ±100 the full control effect
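A one-generation exposure of luciferase-tagged malaria parasites in RPMI 1640/Albumax erythrocyte culture, 37 C and 5% CO2. Inhibition is inferred from decreased luminescence after adding detection reagent.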
Shiga toxin inh = inhibitors of Shiga toxin in Vero cells. Vero cells, Shiga toxin protein synthesis inhibition reporter. inhibition, % at 38.7 µM. hit rate 9.2% among 290,000. AID 2315; in the data active means inhibition mostly above about 28%, no sharp cut-off; inactive means mostly below about 43%; further: 0% is about no effect
Numbers without * were called inactive; ? = inconclusive; nt = not tested or not shown; + = active, no number; [ ] = remark or other dose. Unless noted, the call rests on the fitted dose curve; in most records, active means well fitted curve in the direction sought with a large enough effect; inconclusive means small, poorly fitted or top-dose-only effect, or another doubt; inactive means no such curve, though single readings can be large; an effect the other way counts as inactive or inconclusive.

SMILES | CHX counter | AMA1-RON2 inh | Pf growth 96h | SARS PLpro yeast | Pf growth 48h | Shiga toxin inh
N#C/C(=C\c1ccc[nH]1)C(=O)Nc1ccccc1[N+](=O)[O-] | 22* | -16% | -12% | -8% | 83% | 67*
CC1=NC(C)(C)Cc2ccccc21 | -2 | -9% | -4% | 8% | -3% | -17
CSC1=NSC2=NC(=O)/C(=C\c3coc4ccccc4c3=O)C(=N)N12 | -2 | 14% | -3% | -100% | -10% | -7
CCN1CCN(Cc2ccc(NC(=O)c3cc(NC(=O)c4cc(C)on4)cc(OC)c3)cc2C(F)(F)F)CC1 | -3 | -7% | 0.52µM* | -7% | ? | -8
COc1ccc(CCN(C)C2CCCN(S(=O)(=O)c3ccccc3)C2)cc1OC (stereo unspecified) | -2 | -1% | -9% | nt | ? | -7
O=C(CCc1nc2ccccc2c(=O)[nH]1)Nc1cc(Cl)ccc1N1CCCCC1 | nt | -10% | ? | 2%[6.58 µM] | 10µM* | nt
Cc1cc(C)n(-c2cccc(CN(C)Cc3nc(-c4cnccn4)no3)c2)n1 | -3 | -17% | 27% | 0% | -4% | -8
O=[N+]([O-])c1ccc2nc(-c3ccccc3)cc(-c3ccccc3)c2c1 | -3 | 23%[11.6 µM] | 55% | 15% | 38% | -7
Cc1ccc(-c2nc(CS(=O)CC(=O)NCCCN3CCN(Cc4ccccc4)CC3)c(C)o2)cc1 (stereo unspecified) | 10 | -5% | 6.6µM* | 5% | ? | -4
Cc1cc(F)ccc1NC(=O)C1CCCO1 (stereo unspecified) | 2 | -7% | 91% | 1% | 0% | -16
Cc1ccc(CN2CCc3[nH]c(=O)[nH]c(=O)c3C2)cc1 | -4 | 5% | 1.2µM* | 1% | 2% | -6
O=C(Nc1ccc(Cl)c(Cl)c1)Nc1nccs1 | 34* | 6% | -100% | -5% | ? | 69*
COc1cc2c(cc1OC)C(c1ccccc1)CN(C)CC2 (stereo unspecified) | nt | nt | 15µM* | nt | ? | nt
Cc1cccc(Cn2c(O)c(N=NC(=S)Nc3ccccc3F)c3ccccc32)c1 | -3 | 17% | 0% | 4% | ? | -3
O=c1c2ccccc2nc(-c2ccco2)n1-c1ccncc1 | 8 | 0% | ? | 3% | 15% | -7
Nc1nn(-c2ccccc2)c(N)c1N=Nc1ccc2c(c1)OCO2 | 44* | 3% | 236% | -30% | 159% | +
CC(C)Oc1ccc(C2CC(=O)N(c3ccccc3)C2=O)cc1 (stereo unspecified) | 20* | 5% | 13% | 7% | nt | 44
Nc1ccc(/C=C/C(=O)c2ccco2)cc1 | 69* | -6%[2.32 µM] | -9% | -26% | 41% | +
O=C(CNC(=O)c1ccccc1F)NCCOc1ccccc1Cl | 15* | -9% | -7% | 3% | 20% | +
CC(C)(C)NC(=O)c1ccc(COc2ccc(Cl)cc2Cl)o1 | -2 | 12% | ? | -5% | -10%[0.00184 µM] | 19
c1ccc(OCc2nn3c(-c4ccccn4)nnc3s2)cc1 | 33* | -5% | ? | -2% | 38% | 68*
Cc1ccccc1CCNC(=O)C1CCN(S(=O)(=O)c2ccc(-n3cnnn3)cc2)CC1 | 5 | -12% | 13µM* | -2% | ? | 32
N/C(Cc1ccc([N+](=O)[O-])cc1)=N\OC(=O)Cc1ccccc1 | 11 | 1% | 10% | -7% | 16% | -8
COc1ccc(CNC(=O)O[C@H]2CN(C(=O)OC(C)C)N(C(=O)OC(C)C)[C@@H]3CN(S(=O)(=O)c4ccc(C)cc4)C[C@]23O)cc1OC | nt | 1% | nt | nt | nt | nt
O=c1ccn(-c2cccc(C(F)(F)F)c2)nc1-c1ccn(-c2ccccc2)n1 | 10 | 2% | 0% | -2% | 10µM* | -18
SMILES | CHX counter | AMA1-RON2 inh | Pf growth 96h | SARS PLpro yeast | Pf growth 48h | Shiga toxin inh
COc1nc(-c2ccc(Cl)cc2)nnc1C | 15* | -12% | 55% | 0% | -18% | 10
COc1ccc(C(=O)Nc2ncc3c(n2)CC(C)CC3=O)cc1 (stereo unspecified) | 19* | 24% | -14% | -5% | 3% | 24
O=C(NC1CCCC1)c1cc(-c2ccc(Cl)cc2Cl)on1 | 44* | 2% | -20% | 0% | 69% | 105*
Cc1cc(C)c2c(c1)/C(=N/NC(=O)c1ccc(O)cc1)CCC2 | 22* | 35% | -10% | -2% | ? | 36*
S=c1[nH]nc(COc2ccc3ccccc3c2)o1 | 15 | 35% | 9.3µM* | -23% | 45% | 43*
Cc1cc(C)n(-c2ccccc2C#N)n1 | 9 | 0% | ? | -1% | 0% | 16
CCOc1ccccc1N1CC(C(=O)Nc2c(C)n(C)n(-c3ccccc3)c2=O)CC1=O (stereo unspecified) | -3 | 0% | -10% | -1% | 28% | -18
COC(=O)C1=C(C)N(Cc2ccccc2)C(=O)N[C@H]1c1ccccc1 | -4 | -2% | ? | 10% | 0% | -13
CC(C)(C)OC(=O)C[C@@H]1C/C=C\C[C@H](CC(=O)N[C@@H](CO)Cc2ccccc2)C(=O)N[C@H](C(C)(C)C)COC1=O | nt | -3% | nt | -16% | nt | nt
COc1ccc(OC)c(CNC(=O)Cc2c(C(=O)O)[nH]c3ccccc23)c1 | 1 | -20% | 9.3µM* | -1% | 1% | -8
Oc1c(N=Nc2ccc(F)cc2)ccc2ccccc12 | 34* | 1.8µM* | 11% | 3% | 122% | nt
CCCCc1ccc(NC(=O)CC(C)=O)cc1 | 0 | -10% | ? | -2% | ? | 43
CCOC(=O)CSc1ncnc2c1sc1nc(N3CCOCC3)c3c(c12)CCCC3 | 13 | 12% | -12% | 7% | nt | 10
CN1CCN(S(=O)(=O)c2ccc3[nH]c(=O)oc3c2)CC1 | -2 | 1% | 9% | 17% | 6% | -7
CC1C(=O)N2CCCc3cc(NS(=O)(=O)c4ccc([N+](=O)[O-])cc4)cc1c32 (stereo unspecified) | nt | -10% | ? | 0% | ? | nt
COc1ccc(COc2cc(-c3cccc(OC)c3)nc3ccc(NC(=O)c4cccnc4)cc23)cc1 | 2 | -2% | 2.3µM* | 6% | 2.9µM* | -7
COc1ccc(C(=O)NCC(c2ccco2)N2CCCC2)cc1S(=O)(=O)N1CCCCC1C (stereo unspecified) | nt | 7% | 5.2µM* | 4% | ? | nt
